A short description of assay [1]: HUVEC growth inhibition – cell-based, human, primary screen (AID 575;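 active = viability at or below 30% in both replicate assays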;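 note: 100% = median of untreated cell wells with 0.1% DMSO on each plate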). The conditions noted are these: HUVEC proliferation, CellTiter-Glo luminescence, 72 h; at 10 µM; stronger effect = lower value. A general note: Cellular ATP, detected with luciferase, serves as a proxy for viable cell number.
The nature of assay [2]: growth inhibitors of H69AR lung tumor, primary screen, human, duplicate replicates (AID 580).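 Note: 100% = mean luminescence of untreated wells and 0% = no signal.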 Particulars: H69AR lung tumor cells viability, ATP luminescence, 72 h; at 10 µM; stronger effect = lower value.
Assay [3] in a line: reversal of MRP1-mediated doxorubicin resistance, pilot screen, H69AR cells, doxorubicin co-treatment (AID 601;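 active = viability loss from added drug above about 55%, and viability with drug at most 40%, in both replicates, limit read from the data, passing the limit was not always enough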). Particulars: CellTiter-Glo, 72 h, at 10 µM; for differential viability (reversal): stronger effect = higher value.
Assay [4] is described as follows: 384-well plate pilot, post-Golgi transport modulator project, inhibition of yeast transport mutant growth (AID 636; in the data active = inhibition above about 31%). Particulars: absorbance 615 nm, about 18 h, stronger effect = higher value.
Assay [5] in a line: growth suppression of yeast trafficking mutant, preliminary HTS, modulators of trafficking downstream of Golgi apparatus project, 1536-format plate, OD 615 nm (AID 637; in the data active = inhibition above about 30%). Particulars: yeast transport mutant growth, absorbance 615 nm, 18 h; stronger effect = higher value.
[6] abbreviates: H69AR cells + 2 uM doxorubicin, measured here: viability with 2 uM doxorubicin, stronger effect = lower value.
Setting [7] is: H69AR cells, compound alone cytotoxicity.

Active and inactive are the calls of the source.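 Rule for the calls, unless noted: active = viability at or under a set limit in both replicates, limit being median viability minus 3 SD (cut at about 48% in these data, passing the limit was not always enough); inconclusive = at or under the limit in just one replicate; inactive = at or above the limit in both replicates.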

For orientation: viability means a read-out of living cells in per cent, often relative to untreated cells. A word on the inhibition: it is the change of the read-out against control, counted positive when it falls. As to `O=C(Nc1ccc2c(c1)C(=O)N(C1CCCCC1)C2=O)C1CCCO1` (stereo not drawn), the viability in assay [1] is 90.8% (inactive); in assay [2], 90.9% (inactive); in assay [3] (setting [6]), 92.6%; in assay [3] (setting [7]), 90.9%. Also, the differential viability (reversal) in assay [3] (H69AR cells + 2 uM doxorubicin) was -1.69% (inactive). The inhibition in assay [4] is -3.33% (inactive); in assay [5], -0.63% (inactive).
`O=C(COC(=O)c1ccc(NS(=O)(=O)c2ccc3c(c2)OCCO3)cc1)NCC1CCCO1` (stereo not drawn): the viability in assay [1] is 104% (inactive); in assay [2], 107% (inactive); in assay [3] (setting [6]), 95.8%; in assay [3] (setting [7]), 107%. In addition, in assay [3] (H69AR cells + 2 uM doxorubicin), the differential viability (reversal) is 11.2% (inactive). Also, the results for the inhibition in assay [4] and in assay [5] were -1.69% (inactive) and -7.78% (inactive), respectively.
For the compound `CCOC(=O)c1nnn(-c2nonc2NC(C)=O)c1C`, the viability is 91.7% (inactive) in assay [1], 98.2% (inactive) in assay [2], 96.5% in assay [3] (setting [6]) and 98.2% in assay [3] (setting [7]). For the same compound, the differential viability (reversal) in assay [3] (H69AR cells + 2 uM doxorubicin) was 1.68% (inactive). Further, the inhibition was -0.65% (inactive) in assay [4] and -4.13% (inactive) in assay [5].
As for `O=C(CCCN1C(=O)c2ccccc2C1=O)NCc1cccnc1`, the viability in assay [1] is 95.9% (inactive); in assay [2], 94.2% (inactive); in assay [3] (setting [6]), 91.3%; in assay [3] (setting [7]) it was 94.2%. Also, the differential viability (reversal) in assay [3] (H69AR cells + 2 uM doxorubicin) is 2.95% (inactive). Also, the inhibition is -2.13% (inactive) in assay [4] and -3.49% (inactive) in assay [5].
Take `O=C1CC(C(=O)Nc2ccccc2)C2(CCCC2)O1` (stereo not drawn): the viability in assay [1] was 98.4% (inactive); in assay [2] it was 93.9% (inactive); in assay [3] (setting [6]), 90.8%; in assay [3] (setting [7]), 93.9%. For the same compound, in assay [3] (H69AR cells + 2 uM doxorubicin), the differential viability (reversal) is 3.1% (inactive). For the same compound, the inhibition was -2.6% (inactive) in assay [4] and -2.38% (inactive) in assay [5].
Take `O=S1(=O)C=C(Sc2nnc(-c3ccccc3)o2)c2ccccc21`: the viability in assay [1] was 42.9% (inactive); in assay [2], 1.65% (active); in assay [3] (setting [6]), 1.27%; in assay [3] (setting [7]) it was 1.65%. Besides, the differential viability (reversal) in assay [3] (H69AR cells + 2 uM doxorubicin) is 0.375% (inactive). For the same compound, the figures for the inhibition in assay [4] and in assay [5] were 57% (active) and 95.8% (active), respectively.
Regarding `Cc1cccc2cc(CN(Cc3nnnn3Cc3ccco3)C3CCCC3)c3nnnn3c12`, the results for the viability in assay [1] and in assay [2] were 86.8% (inactive) and 85.6% (inactive), respectively. Also, the inhibition in assay [4] is 68.2% (active); in assay [5], 4.44% (inactive).
Take `CN1CCN(S(=O)(=O)c2ccc(NC(=O)c3ccc(F)cc3)cc2)CC1`: the viability in assay [1] was 94.2% (inactive); in assay [2], 96.8% (inactive); in assay [3] (setting [6]), 88.9%; in assay [3] (setting [7]), 96.8%. In addition, the differential viability (reversal) in assay [3] (H69AR cells + 2 uM doxorubicin) was 7.89% (inactive). In addition, the inhibition in assay [4] is -4% (inactive); in assay [5], -5.08% (inactive).
With `CCOC(=O)Cc1nnc(NC(=O)c2ncn[nH]2)s1`, the viability in assay [1] was 95.4% (inactive); in assay [2] it was 98.8% (inactive); in assay [3] (setting [6]) it was 101%; in assay [3] (setting [7]), 98.8%. The differential viability (reversal) in assay [3] (H69AR cells + 2 uM doxorubicin) is -2.02% (inactive). For the same compound, the values for the inhibition in assay [4] and in assay [5] were -2.93% (inactive) and -1.27% (inactive), respectively.
`Cc1ccc(S(=O)(=O)N(C)CC(=O)NC2CC(C)(C)NC(C)(C)C2)cc1`: the viability in assay [1] was 93.1% (inactive); in assay [2], 96.2% (inactive); in assay [3] (setting [6]), 88%; in assay [3] (setting [7]), 96.2%. Moreover, in assay [3] (H69AR cells + 2 uM doxorubicin), the differential viability (reversal) is 8.25% (inactive). The inhibition is -1.04% (inactive) in assay [4] and 0.32% (inactive) in assay [5].
Take `CC1Cc2ccccc2N1C(=O)Cc1cccs1` (stereo not drawn): the viability in assay [1] was 84.8% (inactive); in assay [2] it was 108% (inactive); in assay [3] (setting [6]) it was 92.3%; in assay [3] (setting [7]) it was 108%. In addition, the differential viability (reversal) in assay [3] (H69AR cells + 2 uM doxorubicin) was 16.1% (inactive). Also, the figures for the inhibition in assay [4] and in assay [5] were -1.71% (inactive) and 2.06% (inactive), respectively.
Regarding `Cc1ccc(NC(=O)c2ccco2)cc1NC(=O)CSc1nnc(-c2cccs2)n1C`, the viability in assay [1] is 112% (inactive); in assay [2] it was 99.8% (inactive); in assay [3] (setting [6]), 76.4%; in assay [3] (setting [7]) it was 99.8%. Also, the differential viability (reversal) in assay [3] (H69AR cells + 2 uM doxorubicin) was 23.4% (inactive). The inhibition was -6.13% (inactive) in assay [4] and 2.38% (inactive) in assay [5].
On to `O=C(O)C1C2CCC(O2)C1C(=O)Nc1cccc(F)c1` (stereo not drawn), for which the viability is 80.9% (inactive) in assay [1], 90.8% (inactive) in assay [2], 80.5% in assay [3] (setting [6]) and 90.8% in assay [3] (setting [7]). Also, the differential viability (reversal) in assay [3] (H69AR cells + 2 uM doxorubicin) is 10.3% (inactive). In addition, the inhibition in assay [4] is -4.74% (inactive); in assay [5], 3.02% (inactive).
For the compound `COc1cccc(-c2csc3nc[nH]c(=O)c23)c1`, the viability in assay [1] was 92.6% (inactive); in assay [2], 86.7% (inactive); in assay [3] (setting [6]), 70%; in assay [3] (setting [7]), 86.7%. Also, the differential viability (reversal) in assay [3] (H69AR cells + 2 uM doxorubicin) is 16.7% (inactive). In addition, the inhibition in assay [4] was -5.73% (inactive); in assay [5], 5.71% (inactive).
As to `Cc1ccc(-c2ccc(/C=N/n3cnnc3)o2)cc1Cl`, the viability in assay [1] is 87.2% (inactive); in assay [2], 101% (inactive); in assay [3] (setting [6]), 96.3%; in assay [3] (setting [7]), 101%. Besides, the differential viability (reversal) in assay [3] (H69AR cells + 2 uM doxorubicin) was 4.54% (inactive). Also, the inhibition in assay [4] is -2.08% (inactive); in assay [5] it was 86.2% (active).
As to `O=C(Cn1cnc2sc(-c3ccccc3)cc2c1=O)N1CCOCC1`, the viability is 116% (inactive) in assay [1], 97% (inactive) in assay [2], 93.4% in assay [3] (setting [6]) and 97% in assay [3] (setting [7]). Besides, in assay [3] (H69AR cells + 2 uM doxorubicin), the differential viability (reversal) is 3.61% (inactive). Further, the inhibition in assay [4] is -1.58% (inactive); in assay [5], 1.75% (inactive).
For `CC(C)NC(=O)NC(=O)COc1cccc2c1OC(C)(C)C2`, the viability in assay [1] was 97.1% (inactive); in assay [2], 105% (inactive); in assay [3] (setting [6]) it was 87.9%; in assay [3] (setting [7]), 105%. Further, the differential viability (reversal) in assay [3] (H69AR cells + 2 uM doxorubicin) was 16.9% (inactive). Besides, the inhibition in assay [4] is -3.38% (inactive); in assay [5], 0.79% (inactive).
Regarding `COc1cccc2cc(C(=O)n3ccc(C)n3)c(=O)oc12`, the viability in assay [1] was 111% (inactive); in assay [2] it was 93.4% (inactive); in assay [3] (setting [6]) it was 90.6%; in assay [3] (setting [7]) it was 93.4%. Moreover, the differential viability (reversal) in assay [3] (H69AR cells + 2 uM doxorubicin) is 2.8% (inactive). For the same compound, the inhibition in assay [4] is -3.29% (inactive); in assay [5], 7.14% (inactive).

The record behind these values is PubChem BioAssay.
